The values below come from PubChem BioAssay (Tox21).

The nature of test [1]: A CellTox Green Cytotoxicity Assay to monitor cytotoxicity in HepG2 cells - 32 hour (AID 1224883). Also: nearly all actives have a fitted effect of over 50% in size. Also: potency is read from the fitted curve at half-maximal effect. The method, boiled down:
(§1)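 Measurements at 0, 8, 16, 24, 32 and 40 h of treatment captured CellTox Green fluorescence in HepG2 cells that had been co-plated with reagent and preincubated 5 h at 37 C/5% CO2.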

A short description of test [2]: A CellTox Green Cytotoxicity Assay to monitor cytotoxicity in HEK293 cells - 8 hour (AID 1224884). Also: nearly all actives have a fitted effect of over 35% in size. Also: potency is read from the fitted curve at half-maximal effect. The method, boiled down:
(§2)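 Tox21 screen in HEK293: membrane-impermeant cyanine dye fluoresces on binding dead-cell DNA; compound pinned 5 h post-seeding, plates held at 37 C, signal read repeatedly through 40 h.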

The nature of test [3]: qHTS RealTime-Glo MT Cell Viability Assay in HepG2 cells - 16 hour (AID 1224885). Also: nearly all actives have a fitted effect of over 50% in size. Also: potency is read from the fitted curve at half-maximal effect. The method, boiled down:
(§3)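 Cell number in HepG2 cultures estimated from NanoLuc luminescence generated by metabolic reduction of a prosubstrate by living cells. The homogeneous, nonlytic format allowed repeated reads at 0, 8, 16, 24, 32 and 40 h of compound exposure.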

Test [4] is described as follows: qHTS RealTime-Glo MT Cell Viability Assay in HEK293 cells - 24 hour (AID 1224886). Also: nearly all actives have a fitted effect of over 50% in size. Also: potency is read from the fitted curve at half-maximal effect. As to activity change, negative = cytotoxicity: top concentration of the series differs between compounds. The method, boiled down:
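Homogeneous bioluminescent viability format in HEK293 cells (600 cells/well). Following 5 h at 37 C/5% CO2, 23 nL compound was pintooled; the signal was measured repeatedly during 40 h incubation.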
In general terms: qHTS replaces the single test concentration by a dilution series.

The nature of test [5]: A CellTox Green Cytotoxicity Assay to monitor cytotoxicity in HEK293 cells - 16 hour (AID 1224888). Also: nearly all actives have a fitted effect of over 35% in size. Also: potency is read from the fitted curve at half-maximal effect. The method, boiled down: as §2
A short description of test [6]: qHTS RealTime-Glo MT Cell Viability Assay in HepG2 cells - 0 hour (AID 1224889). Also: nearly all actives have a fitted effect of over 50% in size. The method, boiled down:
as §3

Test [7] in a line: A CellTox Green Cytotoxicity Assay to monitor cytotoxicity in HepG2 cells - 8 hour (AID 1224890). Also: nearly all actives have a fitted effect of over 45% in size. Also: potency is read from the fitted curve at half-maximal effect. The method, boiled down:
as §1

The nature of test [8]: qHTS RealTime-Glo MT Cell Viability Assay in HEK293 cells - 8 hour (AID 1224887). Also: nearly all actives have a fitted effect of over 50% in size. Also: potency is read from the fitted curve at half-maximal effect. As to activity change, negative = cytotoxicity: top concentration of the series differs between compounds. The method, boiled down: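 HEK293 + NanoLuc + prosubstrate, 600 cells/well; 5 h, 37 C/5% CO2; compound 23 nL in DMSO by pintool; 37 C; luminescence read at 0, 8, 16, 24, 32 and 40 h time points.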
Test [9] can be described thus: qHTS assay to identify small molecule antagonists of the estrogen receptor alpha (ER-alpha) signaling pathway using the BG1 cell line in the presence of 0.1 nM 17-beta-estradiol - cell viability counter screen (AID 1259241). Also: nearly all actives have a fitted effect of over 40% in size. Also: potency is read from the fitted curve at half-maximal effect. The method, boiled down:
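Live-cell protease activity (CellTiter-Fluor fluorescence, 30 min) was read in the same wells after VM7Luc4E2 cells had been exposed to compounds with 0.1 nM 17beta-estradiol for 22 hr at 37C.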

A short description of test [10]: qHTS assay to identify small molecule antagonists of the androgen receptor (AR) signaling pathway using the MDA cell line in the presence of 0.5 nM R1881 - cell viability counter screen (AID 1259242). Also: nearly all actives have a fitted effect of over 45% in size. Also: potency is read from the fitted curve at half-maximal effect. The method, boiled down:
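Concentration-response screen of compounds for toxicity in MDA-kb2 reporter cells: 16 hr at 37C with 0.5 nM R1881, endpoint live-cell protease fluorescence measured in the reporter wells.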

“And” between values parts separate entries of the source, which are not always exact repeats. Identical values can stand only once. Inconclusive results are not listed. A structure can be active in one record and inactive in another. The source made the active and inactive calls. Calls follow the shape of the dose curve; as a rule, active = well fitted curve in the direction sought with a large enough effect in the repeat runs; inconclusive = weak or mixed curves; inactive = no such curve, though single readings can be large; an effect the other way counts as inactive or inconclusive. Starred links: 1 amine or outer side, 2 acyl side, 3 side chain; linkers in the order of their positions; H or OH if unused. Positions of bridges follow the written chain, without caps; N, C: chain ends. Non-standard residues stand in square brackets, D forms with d. Residues, ends and D or L forms follow the SMILES beside them. Chains are numbered I, II in the order given. Actinocin(9to1) = Cc1c2oc3c(C)ccc(C(=O)[*:1])c3nc-2c(C(=O)[*:2])c(N)c1=O; NMeV = CN[C@H](C(=O)O)C(C)C; Sar = CNCC(=O)O
% is scaled to controls: 0 for no effect and ±100 for the full control effect.

As to `Cc1c2oc3c(C)ccc(C(=O)N[C@@H]4C(=O)N[C@H](C(C)C)C(=O)N5CCC[C@H]5C(=O)N(C)CC(=O)N(C)[C@@H](C(C)C)C(=O)O[C@@H]4C)c3nc-2c(C(=O)N[C@@H]2C(=O)N[C@H](C(C)C)C(=O)N3CCC[C@H]3C(=O)N(C)CC(=O)N(C)[C@@H](C(C)C)C(=O)O[C@@H]2C)c(N)c1=O` (I: T[dV]P[Sar][NMeV] / II: T[dV]P[Sar][NMeV]; ester I:1-I:C, II:1-II:C; linker I:N-II:N via Actinocin(9to1)), the Potency in test [1] was 21.3 nM (active); in test [3], 8.47 µM (active) and 9.52 µM (active); in test [4] it was 16.9 nM (active) and 23.9 nM (active). The Potency result in test [2], in [5], in [6] and in test [7] was “inactive” throughout.

On to `CCCN[C@H]1CCc2nc(N)sc2C1`, for which the Potency result in test [1], in test [2], in [3], in test [4], in [8] and in test [5] was “inactive” each time. The Potency entry in test [7], in [9] and in test [10] was “inactive” throughout.

Regarding `CC(C)(c1ccccc1)c1ccc(Nc2ccc(C(C)(C)c3ccccc3)cc2)cc1`, the Potency entry in [1], in test [2], in [3], in test [8], in test [5] and in test [6] was “inactive” each time. Further, the Potency entry in test [7], in test [9] and in test [10] was “inactive” in each case.

Regarding `NCCO`, the Potency result in test [1], in test [2], in test [3], in test [4], in [8] and in [5] was “inactive” throughout. Besides, the Potency result in test [7], in test [9] and in [10] was “inactive” throughout.

As to `c1cc(C(c2ccc(OCC3CO3)cc2)C(c2ccc(OCC3CO3)cc2)c2ccc(OCC3CO3)cc2)ccc1OCC1CO1` (stereo not drawn), the Potency result in test [1], in [2], in test [3], in [4], in test [8] and in [5] was “inactive” throughout. The Potency result in [7], in test [9] and in test [10] was “inactive” each time.

On to `C1COC(NC(C2CC2)C2CC2)=N1`, for which the Potency entry in [1], in [2], in test [3], in [4], in test [8] and in test [5] was “inactive” throughout. The Potency result in test [7], in test [9] and in test [10] was “inactive” in each case.

With `CCC(C)(Oc1ccc(C2(c3ccc(OC(C)(CC)C(=O)O)cc3)CCCCC2)cc1)C(=O)O` (stereo not drawn), the Potency entry in [1], in test [2], in [3], in test [8], in [5] and in test [6] was “inactive” each time. For the same compound, the Potency result in test [7], in [9] and in test [10] was “inactive” in each case.

In the case of `Cc1ccnc2c1NC(=O)c1cccnc1N2C1CC1`, the Potency result in test [1], in [2], in test [3], in test [4], in test [8] and in [5] was “inactive” each time. The Potency entry in test [7], in test [9] and in [10] was “inactive” in each case.

Turning to `CCOC(=O)C(C)C(C)=O` (stereo not drawn), the Potency result in [1], in test [2], in test [3], in test [8], in [5] and in [6] was “inactive” in each case. Besides, the Potency result in test [7], in test [9] and in [10] was “inactive” each time.

`CCc1ccc(C(c2ccc(CC)cc2)C(Cl)Cl)cc1`: the Potency entry in [1], in test [2], in test [3], in test [8], in test [5] and in test [6] was “inactive” each time. Further, the Potency entry in [7], in test [9] and in test [10] was “inactive” throughout.

Turning to `Nc1cc(S(=O)(=O)O)cc2cc(S(=O)(=O)O)cc(O)c12`, the Potency result in test [1], in test [2], in test [3], in test [4], in test [5] and in [6] was “inactive” each time. Further, the Potency entry in test [7] and in [10] was “inactive” throughout. In test [9], the Potency was 27.3 µM (active).

For the compound `Oc1c(Cl)cc(Cl)cc1Sc1cc(Cl)cc(Cl)c1O`, the Potency in test [1] is 44.4 µM (active) and 43.6 µM (active) and inactive; in test [2], “inactive and 43.6 µM (active)”; in test [4], 21.9 µM (active); in [7], “inactive and 43.6 µM (active)”. The Potency entry in [3], in test [8] and in [6] was “inactive” each time.

For `CCN(CC)c1ccc2c(C)cc(=O)oc2c1`, the Potency result in [1], in test [2], in test [3], in [8], in [5] and in test [6] was “inactive” each time. Further, the Potency result in test [7] and in test [10] was “inactive” each time. In addition, the Potency in [4] was 34.9 µM (active).

With `NC(=Nc1ccccc1)Nc1ccccc1`, the Potency result in test [1], in test [2], in test [3], in test [8], in test [5] and in test [6] was “inactive” throughout. Also, the Potency entry in test [7], in [9] and in [10] was “inactive” throughout.

Consider `CCN(CC)C(=O)Nc1ccc(OCC(O)CNC(C)(C)C)c(C(C)=O)c1` (stereo not drawn), for which the Potency entry in test [1], in test [2], in test [3], in test [8], in test [5] and in test [6] was “inactive” in each case. Further, the Potency result in test [7], in test [9] and in [10] was “inactive” throughout.

`CCN(CC)C(=S)SSC(=S)N(CC)CC`: the Potency in test [1] is 8250 nM (active); in [2] it was “inactive and 56.2 µM (active)”; in test [3], 141 nM (active); in [4], 195 nM (active) and 100 nM (active) and 13.4 µM (active); in test [8], 13.8 µM (active) and 18.5 µM (active); in test [7], 56.2 µM (active) and inactive. For the same compound, the Potency result in test [6], in test [9] and in [10] was “inactive” throughout.

Consider `NC(Cc1ccc(Cl)cc1)C(=O)O` (stereo not drawn), for which the cytotoxicity increase in test [1] is -4.66% [at 0.29 µM] (inactive); in test [2] it was 5.18% [at 0.29 µM] (inactive); in test [7], -8.44% [at 0.29 µM] (inactive). Also, the activity change, negative = cytotoxic in [3] is -3.04% [at 0.29 µM] (inactive). For the same compound, the activity change, negative = cytotoxicity was 9.19% [at 0.29 µM] (inactive) in test [4], 10.3% [at 0.29 µM] (inactive) in [8] and 0.121% [at 0.349 µM] (inactive) in test [9]. Also, the activity change in [5] was -4.15% [at 0.29 µM, stronger effect = higher value] (inactive). For the same compound, the viability change, negative = cytotoxic in test [10] is 4.52% [at 0.349 µM] (inactive).

Regarding `c1ccc2c(c1)-c1cccc3c1c-2cc1ccccc13`, the Potency entry in test [1], in [2], in test [3], in test [8], in [5] and in [6] was “inactive” each time. In addition, the Potency result in test [7], in test [9] and in [10] was “inactive” each time.

`CN1C(=O)c2ccc([N+](=O)[O-])cc2C1=O`: the Potency result in test [1], in test [3], in [4], in test [8], in test [5] and in [6] was “inactive” throughout. For the same compound, the Potency entry in [7], in test [9] and in test [10] was “inactive” in each case.

In the case of `Cc1ccc(S(=O)(=O)Oc2ccc(N=Nc3ccc(-c4ccc(N=Nc5c(O)ccc6cc(S(=O)(=O)O)cc(S(=O)(=O)O)c56)c(C)c4)cc3C)cc2)cc1`, the Potency entry in test [1], in [2], in [8], in [5] and in [7] was “inactive” in each case. For the same compound, the Potency in [9] was 21.8 µM (active) and 14.1 µM (active); in test [10], 27.4 µM (active) and 17.8 µM (active).

Take `CNCCC(Oc1ccc(C(F)(F)F)cc1)c1ccccc1` (stereo not drawn): the Potency is 48.4 µM (active) and 16.9 µM (active) in test [1]; 26.8 µM (active) in test [2]; 23.9 µM (active) in test [5]; 29.8 µM (active) in [10].
